{"source": "the supplement of paper PMC6853941"}
{"test_system": "MCF10A", "test": "perturbation Mahalanobis distance of morphological profile vs DMSO controls (Mahalanobis distance (SD units)); higher = stronger morphological change, active = 7 or more", "conditions": "screen batch: Batch1_Mahalanobis_Distance; 72 h", "description": "(§1)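 MCF10A cells were seeded onto drugs dispensed acoustically into 384-well plates, using one dose per drug chosen from its human peak plasma concentration, and incubated for 72 h at 37 °C. Cells were stained for DNA, tubulin and mitochondria and imaged; 78 CellProfiler features were extracted, plate-normalised and compared with DMSO wells.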"}
{"smiles": "Cc1cn[nH]c1", "note": "[Fomepizole] (299.6 µM)", "perturbation Mahalanobis distance": "2.14 (inactive)"}
{"smiles": "CC(=O)O[C@]1(C(C)=O)CC[C@H]2[C@@H]3CCC4=CC(=O)CCC4=C3[C@@H](c3ccc(N(C)C)cc3)C[C@@]21C", "note": "[Ulipristal Acetate] (3.9 µM)", "perturbation Mahalanobis distance": "9.29 (active)"}
{"smiles": "CCCc1nn(C)c2c(=O)[nH]c(-c3cc(S(=O)(=O)N4CCN(C)CC4)ccc3OCC)nc12", "note": "[Sildenafil] (0.53 µM)", "perturbation Mahalanobis distance": "3.27 (inactive)"}
{"smiles": "NS(=O)(=O)Cc1noc2ccccc12", "note": "[Zonisamide] (141.4 µM)", "perturbation Mahalanobis distance": "2.42 (inactive)"}
{"smiles": "Nc1ccn([C@H]2CC[C@@H](CO)O2)c(=O)n1", "note": "[Zalcitabine] (2.4 µM)", "perturbation Mahalanobis distance": "2.44 (inactive)"}
{"smiles": "CC(C)NCC(O)c1ccc(O)c(O)c1", "note": "(centres undefined) [Isoproterenol] (11.8 µM)", "perturbation Mahalanobis distance": "3.12 (inactive)"}
{"smiles": "CCS(=O)(=O)CCn1c([N+](=O)[O-])cnc1C", "note": "[Tinidazole] (192.9 µM)", "perturbation Mahalanobis distance": "2.45 (inactive)"}
{"smiles": "O=C1[C@H](CC[C@H](O)c2ccc(F)cc2)[C@@H](c2ccc(O)cc2)N1c1ccc(F)cc1", "note": "[Ezetimibe] (0.87 µM)", "perturbation Mahalanobis distance": "3.59 (inactive)"}
{"smiles": "COC(=O)Nc1nc2ccc(C(=O)c3ccccc3)cc2[nH]1", "note": "[Mebendazole] (1.7 µM)", "perturbation Mahalanobis distance": "5.89 (inactive)"}
{"smiles": "CS(=O)(=O)OCCCCOS(C)(=O)=O", "note": "[Busulfan] (1.4 µM)", "perturbation Mahalanobis distance": "2.31 (inactive)"}
{"smiles": "CC(c1cc2ccccc2s1)N(O)C(N)=O", "note": "(centres undefined) [Zileuton] (105.4 µM)", "perturbation Mahalanobis distance": "3.71 (inactive)"}
{"smiles": "Nc1c2c(nc3ccccc13)CCCC2", "note": "[Tacrine] (0.25 µM)", "perturbation Mahalanobis distance": "2.25 (inactive)"}
{"smiles": "CC[C@H]1OC(=O)[C@H](C)[C@@H](O[C@H]2C[C@@](C)(OC)[C@@H](O)[C@H](C)O2)[C@H](C)[C@@H](O[C@@H]2O[C@H](C)C[C@H](N(C)C)[C@H]2O)[C@](C)(O)C[C@@H](C)CN(C)[C@H](C)[C@@H](O)[C@]1(C)O", "note": "[Azithromycin] (6.7 µM)", "perturbation Mahalanobis distance": "3.29 (inactive)"}
{"smiles": "S=c1nc[nH]c2nc[nH]c12", "note": "[6-Mercaptopurine] (9.9 µM)", "perturbation Mahalanobis distance": "2.97 (inactive)"}
{"smiles": "C[C@H]1O[C@H](O[C@H]2[C@H](O)[C@@H](O)[C@@H](O[C@H]3[C@H](O)[C@@H](O)C(O)O[C@@H]3CO)O[C@@H]2CO)[C@H](O)[C@@H](O)[C@@H]1N[C@H]1C=C(CO)[C@@H](O)[C@H](O)[C@H]1O", "note": "(some centres undefined) [Acarbose] (2.2 µM)", "perturbation Mahalanobis distance": "2.5 (inactive)"}
{"smiles": "CCC1(c2ccccc2)NC(=O)N(C)C1=O", "note": "(centres undefined) [Mephenytoin] (343.8 µM)", "perturbation Mahalanobis distance": "3.16 (inactive)"}
{"smiles": "C=CC[C@@H]1/C=C(\\C)C[C@H](C)C[C@H](OC)[C@H]2O[C@@](O)(C(=O)C(=O)N3CCCC[C@H]3C(=O)O[C@H](/C(C)=C/[C@@H]3CC[C@@H](O)[C@H](OC)C3)[C@H](C)[C@@H](O)CC1=O)[C@H](C)C[C@@H]2OC", "note": "[Tacrolimus] (0.09 µM)", "perturbation Mahalanobis distance": "2.64 (inactive)"}
{"smiles": "O=C1C(=O)c2ccccc2C(O)=C1C1CCC(c2ccc(Cl)cc2)CC1", "note": "(centres undefined) [Atovaquone] (37.9 µM)", "perturbation Mahalanobis distance": "3.34 (inactive)"}
{"smiles": "CCN(CC)C(=O)/C(C#N)=C/c1cc(O)c(O)c([N+](=O)[O-])c1", "note": "[Entacapone] (6.6 µM)", "perturbation Mahalanobis distance": "1.99 (inactive)"}
{"smiles": "NC[C@@H]1O[C@H](O[C@H]2[C@@H](O)[C@H](O[C@@H]3[C@@H](O)[C@H](N)C[C@H](N)[C@H]3O[C@H]3O[C@H](CO)[C@@H](O)[C@H](O)[C@H]3N)O[C@@H]2CO)[C@H](N)[C@@H](O)[C@@H]1O", "note": "[Paromomycin] (332.3 µM)", "perturbation Mahalanobis distance": "4.01 (inactive)"}
{"test_system": "MCF10A", "test": "perturbation Mahalanobis distance of morphological profile vs DMSO controls (Mahalanobis distance (SD units)); higher = stronger morphological change, active = 7 or more", "conditions": "screen batch: Batch2_Mahalanobis_Distance; 72 h", "description": "as §1"}
{"smiles": "Cc1cn[nH]c1", "note": "[Fomepizole] (299.6 µM)", "perturbation Mahalanobis distance": "3.81 (inactive)"}
{"smiles": "CC(=O)O[C@]1(C(C)=O)CC[C@H]2[C@@H]3CCC4=CC(=O)CCC4=C3[C@@H](c3ccc(N(C)C)cc3)C[C@@]21C", "note": "[Ulipristal Acetate] (3.9 µM)", "perturbation Mahalanobis distance": "10.4 (active)"}
{"smiles": "CCCc1nn(C)c2c(=O)[nH]c(-c3cc(S(=O)(=O)N4CCN(C)CC4)ccc3OCC)nc12", "note": "[Sildenafil] (0.53 µM)", "perturbation Mahalanobis distance": "4.22 (inactive)"}
{"smiles": "NS(=O)(=O)Cc1noc2ccccc12", "note": "[Zonisamide] (141.4 µM)", "perturbation Mahalanobis distance": "2.95 (inactive)"}
{"smiles": "Nc1ccn([C@H]2CC[C@@H](CO)O2)c(=O)n1", "note": "[Zalcitabine] (2.4 µM)", "perturbation Mahalanobis distance": "3.2 (inactive)"}
{"smiles": "CC(C)NCC(O)c1ccc(O)c(O)c1", "note": "(centres undefined) [Isoproterenol] (11.8 µM)", "perturbation Mahalanobis distance": "4.76 (inactive)"}
{"smiles": "CCS(=O)(=O)CCn1c([N+](=O)[O-])cnc1C", "note": "[Tinidazole] (192.9 µM)", "perturbation Mahalanobis distance": "2.69 (inactive)"}
{"smiles": "O=C1[C@H](CC[C@H](O)c2ccc(F)cc2)[C@@H](c2ccc(O)cc2)N1c1ccc(F)cc1", "note": "[Ezetimibe] (0.87 µM)", "perturbation Mahalanobis distance": "2.59 (inactive)"}
{"smiles": "COC(=O)Nc1nc2ccc(C(=O)c3ccccc3)cc2[nH]1", "note": "[Mebendazole] (1.7 µM)", "perturbation Mahalanobis distance": "3.69 (inactive)"}
{"smiles": "CS(=O)(=O)OCCCCOS(C)(=O)=O", "note": "[Busulfan] (1.4 µM)", "perturbation Mahalanobis distance": "2.95 (inactive)"}
{"smiles": "CC(c1cc2ccccc2s1)N(O)C(N)=O", "note": "(centres undefined) [Zileuton] (105.4 µM)", "perturbation Mahalanobis distance": "5.1 (inactive)"}
{"smiles": "Nc1c2c(nc3ccccc13)CCCC2", "note": "[Tacrine] (0.25 µM)", "perturbation Mahalanobis distance": "2.5 (inactive)"}
{"smiles": "CC[C@H]1OC(=O)[C@H](C)[C@@H](O[C@H]2C[C@@](C)(OC)[C@@H](O)[C@H](C)O2)[C@H](C)[C@@H](O[C@@H]2O[C@H](C)C[C@H](N(C)C)[C@H]2O)[C@](C)(O)C[C@@H](C)CN(C)[C@H](C)[C@@H](O)[C@]1(C)O", "note": "[Azithromycin] (6.7 µM)", "perturbation Mahalanobis distance": "4.74 (inactive)"}
{"smiles": "S=c1nc[nH]c2nc[nH]c12", "note": "[6-Mercaptopurine] (9.9 µM)", "perturbation Mahalanobis distance": "8.34 (active)"}
{"smiles": "C[C@H]1O[C@H](O[C@H]2[C@H](O)[C@@H](O)[C@@H](O[C@H]3[C@H](O)[C@@H](O)C(O)O[C@@H]3CO)O[C@@H]2CO)[C@H](O)[C@@H](O)[C@@H]1N[C@H]1C=C(CO)[C@@H](O)[C@H](O)[C@H]1O", "note": "(some centres undefined) [Acarbose] (2.2 µM)", "perturbation Mahalanobis distance": "3.14 (inactive)"}
{"smiles": "CCC1(c2ccccc2)NC(=O)N(C)C1=O", "note": "(centres undefined) [Mephenytoin] (343.8 µM)", "perturbation Mahalanobis distance": "3.69 (inactive)"}
{"smiles": "C=CC[C@@H]1/C=C(\\C)C[C@H](C)C[C@H](OC)[C@H]2O[C@@](O)(C(=O)C(=O)N3CCCC[C@H]3C(=O)O[C@H](/C(C)=C/[C@@H]3CC[C@@H](O)[C@H](OC)C3)[C@H](C)[C@@H](O)CC1=O)[C@H](C)C[C@@H]2OC", "note": "[Tacrolimus] (0.09 µM)", "perturbation Mahalanobis distance": "2.28 (inactive)"}
{"smiles": "O=C1C(=O)c2ccccc2C(O)=C1C1CCC(c2ccc(Cl)cc2)CC1", "note": "(centres undefined) [Atovaquone] (37.9 µM)", "perturbation Mahalanobis distance": "1.78 (inactive)"}
{"smiles": "CCN(CC)C(=O)/C(C#N)=C/c1cc(O)c(O)c([N+](=O)[O-])c1", "note": "[Entacapone] (6.6 µM)", "perturbation Mahalanobis distance": "2.48 (inactive)"}
